Compounds with a hit are over-represented: about 2.6% of the library has one in this group of screens.
Cruzain inh Det – inhibitors of Trypanosoma cruzi cruzain with detergent. P25779. purified cruzain, Z-FR-AMC fluorescence, 0.01% Triton. Potency, µM, for the others: max response, negative = inhibition, most hits filed as inhibitors. 0.43% of 200,000 active;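 also: plate controls were neutral wells for no effect and buffer without enzyme for full effect; nearly all actives have a fitted effect of over 40% in size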
Target sequence (P25779 123-467 limits assumed): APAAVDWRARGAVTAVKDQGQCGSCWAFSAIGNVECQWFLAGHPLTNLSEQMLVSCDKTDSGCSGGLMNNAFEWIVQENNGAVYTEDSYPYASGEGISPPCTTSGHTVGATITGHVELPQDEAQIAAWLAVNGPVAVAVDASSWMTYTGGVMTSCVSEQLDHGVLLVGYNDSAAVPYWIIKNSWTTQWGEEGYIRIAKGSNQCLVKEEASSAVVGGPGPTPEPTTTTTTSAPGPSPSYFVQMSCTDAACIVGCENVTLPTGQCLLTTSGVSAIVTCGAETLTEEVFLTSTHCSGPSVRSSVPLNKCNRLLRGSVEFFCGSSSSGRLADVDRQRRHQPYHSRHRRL
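15 min RT preincubation of 1.5 nM cruzain with compound, then 2 uM Z-FR-AMC added; kinetic AMC fluorescence, 60 s delta. Triton X-100 0.01%, pH 5.5.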
Cruzain noTriton – blocks cruzain activity in detergent-free assay. purified cruzain, Z-FR-AMC fluorescence, no detergent. 2.3% of 200,000 active. P25779. Potency, µM, without a hit: max response, negative = inhibition, usual class: inhibitors. AID 1476;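 also: plate controls were enzyme without inhibitor for no effect and buffer without enzyme for full effect; nearly all actives have a fitted effect of over 40% in size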
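Detergent-free condition (0.00005% Triton X-100) in acetate buffer pH 5.5 with DTT. 1.5 nM enzyme and compound were pre-mixed 15 min, then 2 uM Z-FR-AMC substrate added; reaction progress from fluorescence change between first and third reads (60 s).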
* marks the source's active call; other numbers are inactive results; ? = inconclusive; ! = a repeat was not active. Calls follow the shape of the dose curve; as a rule, active = well fitted curve in the direction sought with a large enough effect; inconclusive = small, poorly fitted or top-dose-only effect, or another doubt; inactive = no such curve, though single readings can be large; an effect the other way counts as inactive or inconclusive. Potency is read from the fitted curve at half-maximal effect.

SMILES	Cruzain inh Det	Cruzain noTriton
CCc1ccccc1NC(=O)Cn1c(=O)n(Cc2ccc3c(c2)OCO3)c(=O)c2ccc(C(=O)NC3CCCCC3)cc21	5%	-9%
CCOC(=O)c1sc2ccccc2c1S(=O)(=O)N1CCN(c2cccc(OC)c2)CC1	-3%	-11%
O=C(CC1S/C(=N/N=C/c2c[nH]c3ccc(OCc4ccccc4)cc23)NC1=O)Nc1ccccc1 (stereo not given)	-4%	6.3µM*
Cc1cccc(C(=O)NCCc2nc3ccccc3n2CCC(C)C)c1	13µM*	20%
O=C(NCc1ccco1)c1nc2ccccc2s1	-6%	-4%
O=C(NCCc1ccc(Cl)cc1)c1ccc(CS(=O)Cc2cccc(Cl)c2)o1 (stereo not given)	-10%	?
CC(C)c1ccc(N2C(=O)CS(=O)(=O)C23C(=O)N(Cc2cccc(F)c2)c2ccccc23)cc1 (stereo not given)	-3%	2.5µM*
Nc1ccc(N=Nc2ccc(-c3ccc(O)cc3)cc2)c2ccc(S(=O)(=O)O)cc12	-14%	10%
COC(=O)c1nc2n(n1)C(c1cc(OC)ccc1OC)C(C(=O)Nc1ccc(C)cc1C)=C(C)N2 (stereo not given)	2%	-8%
CC1=C(C(=O)Nc2ccc(Cl)cc2)C(c2ccccc2C)n2ncc(C(=O)Nc3ccc(C)cc3)c2N1 (stereo not given)	-4%	32µM*
Cc1cn2c(=O)c(S(=O)(=O)NCc3ccc(F)cc3)c(C)nc2s1	-2%	0%
CSc1nc2n(n1)C(c1cccc(F)c1)C(C(=O)Nc1ccc(C)cc1C)=C(C)N2 (stereo not given)	8%	10µM*
CS(=O)(=O)N1CCC(N2CCN(Cc3ccccc3)C(=O)C2=O)CC1	3%	-9%
COc1cc(OC)c2c(-c3cccc(-c4ccc(N(C)C)cc4)c3)cc(=O)oc2c1	3%	32µM*
COc1ccc(C)cc1NCc1cc(=O)oc2cc(-c3ccccc3)c(O)cc12	-2%	32µM*
CCOc1cc(-c2nc(-c3ccc(-c4ccc(OC)cc4)nc3OC)no2)cc(OCC)c1OCC	-1%	-17%
N=C(N)SCc1nc2ccccc2c(=O)n1-c1ccccc1	-3%	25µM*!
CCCCc1ccc(NC(=O)COc2ccc(C(=O)Nc3ccccc3OC)cc2)cc1	-6%	-10%
CCOC(=O)C1=C(CSc2nc3ccccc3s2)NC(=O)NC1c1ccc(OC)cc1 (stereo not given)	-3%	25µM*
Cc1ccc(-c2nc3ccccc3s2)cc1NC(=S)NC(=O)c1cccc2ccccc12	-4%	6.3µM*
Cc1ccc(C(=O)Nc2nc(-c3nnn(-c4cccc(Cl)c4C)c3C)ns2)cc1C	-2%	?
CC1=C(C(=O)OCc2ccc3c(c2)OCO3)C(c2ccccc2OCc2ccccc2)NC(=O)N1 (stereo not given)	-1%	16µM*
C=C(C)c1ccccc1 (tested in a mixture with another compound)	2%	-25%
Cc1cc(Cl)ccc1-n1c(CCC(=O)O)ccc1-c1cccs1	-26%	-2%
C#CCCCCCCCCCCCC(O)CC(O)COC(C)=O (stereo not given)	1%	-2%
SMILES	Cruzain inh Det	Cruzain noTriton
Cc1nn(-c2ccccc2)c(N2CCCC2)c1/C=N/O	-1%	4%
CC(=O)c1ccc(NC(=O)C(C)OC(=O)c2ccc(NS(=O)(=O)c3ccc(F)c(F)c3)cc2)cc1 (stereo not given)	-7%	16µM*
Cc1ccc(NCC(=O)N/N=C/c2cc3ccccc3nc2Cl)cc1	-15%	25µM*
CC(C)CNc1nc(N)[nH]c(=O)c1NC=O	2%	7%
COc1ccc(/C=N/NC(=O)COc2ccccc2-c2ccccc2)cc1	-6%	7%
COc1ccc(NCc2nnc(SCC(=O)Nc3nc(-c4ccccc4)cs3)n2-c2ccccc2)cc1	-1%	25µM*
CN(C)S(=O)(=O)Nc1ccc(-c2cn3ccsc3n2)cc1	2%	-8%
CCCCc1sc(-c2c(C#N)c(N)nc3c2CCCCC3)cc1[N+](=O)[O-]	-6%	-4%
CSc1nncc(/C(C)=N\Nc2cccc(C)c2)n1	2%	13µM*
Cc1ccccc1NC(=O)COC(=O)/C=C/c1cccc(C(F)(F)F)c1	0%	25µM*
O=C(O)CCC(=O)N1CCCC1C(=O)O (stereo not given)	3%	3%
O=C1/C(=C/c2ccccc2)NC(=S)N1C(c1ccccc1)c1ccccc1	-3%	20µM*
O=C(Nc1ccc(OCc2ccccc2)cc1)c1cccc([N+](=O)[O-])c1	-2%	-30%
O=c1oc2ccc(Cl)cc2cc1-c1nnc(Nc2cccc(C(F)(F)F)c2)s1	-1%	5µM*
CCCN1C(=O)c2[nH]nc(-c3ccccc3O)c2C1c1ccc(OCc2ccccc2)c(OCC)c1 (stereo not given)	-7%	?
OC[C@H]1O[C@@H](n2cnc3c(Nc4ccccc4)ncnc32)[C@H](O)[C@H]1O	-6%	7%
COc1ccc(/C=C2\CCCC3C2=NN(C(=O)COC(=O)CNC(=O)c2ccccc2)C3c2ccc(OC)cc2)cc1 (stereo not given)	-26%	16µM*
COc1ccc2[nH]c(=O)c(CN(Cc3cccs3)Cc3nnnn3Cc3ccccc3)cc2c1	-1%	3%
CCOc1ccccc1NC(=O)c1c(NC(=O)CNCc2ccco2)sc2c1CCC2	-1%	10µM*
Cc1cccc(NC(=S)N(Cc2cccs2)Cc2cc3cc(C)ccc3[nH]c2=O)c1	-6%	?
CC1CCc2c(sc(NC(=O)CSc3nc4c(c(C(F)(F)F)n3)CCc3ccccc3-4)c2C(N)=O)C1 (stereo not given)	-2%	10µM*
CN(c1ccccc1)c1ncnc2c1cnn2C	1%	-2%
Cc1cc(NC(=O)CCSc2nc(-c3ccco3)cc(C(F)(F)F)n2)no1	4%	8%
Cc1ccc(Cl)cc1N1CCN(C(=O)c2cc(S(=O)(=O)N3CCCCCC3)cn2C)CC1	-7%	?
Cc1ccc(C(=O)/C=C/c2cn(CC(O)CN3CCc4ccccc43)c3ccccc23)cc1 (stereo not given)	-4%	10µM*
SMILES	Cruzain inh Det	Cruzain noTriton
Cc1cnn(C(=S)NCCc2ccccc2)c1	16µM*	13µM*
O=C(O)c1sc2cc(C(F)(F)F)cnc2c1-c1ccccc1	?	16µM*
CCc1ccc(OCC(=O)Nc2cc3oc4ccccc4c3cc2OC)cc1	0%	1%
COc1ccc(Cl)cc1NS(=O)(=O)c1cc(Cl)ccc1OC	-2%	2%
CCCN(CC1CC1)c1nc(N)c(C#N)c(CC#N)c1C#N	-6%	-9%
COc1ccc(C(=O)Nc2ccc(C(=O)OCc3cc(=O)n4nc(C5CC5)sc4n3)cc2)cc1	-1%	8%
COc1cc2nc(Nc3cccc(C)c3)nc(N)c2cc1OC	?	3%
COc1ccccc1NC(=O)C(=O)N/N=C(\C)CC(=O)Nc1ccc(OCc2ccccc2)cc1	-2%	-4%
Cc1ccc2nc(N3CCN(c4ccccc4)CC3)c3nnnn3c2c1	0%	-2%
C[C@H]1C2C=C[C@H]1[C@@H](C(=O)O)[C@@H]2c1c2ccc(=O)c(O)c-2oc2c(O)c(O)ccc12	-19%	16%
Cc1nc(/N=C(\N)NC(=O)c2ccccc2)nc2ccccc12	-11%	3%
